# Assay outcomes (PubChem)
# Most compounds without a hit are left out; they make up all but 4.3% or so of the library.
# MITF TRPM1 HTS = activators of MITF-driven TRPM1 promoter reporter, primary screen, cell-based, SK-MEL-5, luciferase, single point | 300,000 compounds, 0.75% hits | activation, % at 12.5 µM | SK-MEL-5 TRPM1-promoter luciferase, 24 h; % of positive control, neutral wells = 0;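 active means mean activation of at least 80% with every replicate also reaching 80%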;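 further: 0% = neutral control wells and 100% = parthenolide positive control wells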
# HSF1 inh = HSF1 inhibitors in luciferase reporter cells, primary screen, cell-based, NIH3T3, luminescence. NIH3T3-HGL HSE-luciferase, MG132-induced, luminescence 8 h; active compounds read low. activity change, negative = inhibition, % at 7.5 µM (by protocol). 300,000 compounds, 0.77% hits. AID 2098, 2009;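 active means more than half of replicate wells show activity change below -50%, luminescence cut by over half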;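 further: luciferase reports HSF-1 transcriptional activity via heat shock element; 0% = median of DMSO wells and -100% = zero luminescence signal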
# HSF-1 act = HSF-1 activators, primary screen, NIH3T3-HGL cells, MG132 stress, luminescence, single point. 300,000 compounds, 1.7% hits. activation, % at 9 µM. NIH3T3-HGL HSF-1 luciferase reporter, 8 h; 100% = twice DMSO control signal. AID 504408, 2011;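 active means mean replicate activation of at least 50% with a set share of replicates each reaching 50%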;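 further: 0% = median of the neutral control wells and 100% = twice that signal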
# esBAF inh = Bmi1 luciferase reporter increase in mESCs, primary screen, esBAF inhibitor project, mouse ES cells, Bmi1 luciferase knock-in, single point | 24 h; 100% = twice the neutral-well signal | reporter increase, % at 12.5 µM | 350,000 compounds, 2% hits; in the data active means activation above about 40%;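 further: 0% = median of the plate's neutral control wells and 100% = double that signal; a rise in the Bmi1 reporter signal indicates esBAF inhibition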
# SMARCA2 act = SMARCA2 (BRM) function activators, primary screen, cell-based, luminescence, high throughput. MG213 cells, MMTV-luciferase reporter, dexamethasone, overnight. activation, % at 9.1 µM. 370,000 compounds, 1% hits. AID 652017, 2013; in the data active means activation above about 7.8%;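 further: 0% = vehicle wells and 100% = reference activator wells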
# Wnt bcat act = Wnt/beta-catenin pathway activators, primary screen, cell-based, plate reader, single point; activation, % at 9.35 µM; Wnt/beta-catenin reporter cell assay, activator; 300,000 compounds, 1.2% hits; in the data active means activation above about 30%, passing the limit was not always enough;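 further: 0% = neutral control wells and 100% = positive control wells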
# SMARCA2 act conf = SMARCA2 (BRM) function activators, confirmation, cell-based, luminescence, triplicate; activation, % at 9.1 µM; 3,500 compounds, 30% hits; MG213 cells, MMTV-luciferase with dexamethasone, overnight; MG213 cells expressing E1A, Rb sequestered; DMSO wells 0%, reference activator 100%; shares compounds with SMARCA2 act;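 active means activation above its plate's cutoff, the mean activation of tested wells plus 3 SD, cut at about 7.9% in these data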
# GAL4-VP16 Luc = GAL4-VP16 luciferase reporter activation, counter-screen for SMARCA2 (BRM) activator project, cell-based, pG5luc, luminescence, high throughput | shares compounds with SMARCA2 act | 3,500 compounds, 41% hits | AID 686939, 2013 | HEK293 GAL4-VP16 pG5luc reporter; scaled: DMSO wells 0%, SAHA wells 100% | activation, % at 9.1 µM;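 active means activation above the solvent-only control well mean plus 3 SD, averaged across control plates, cut at about 5.2% in these data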
# * marks the source's active call; other numbers are inactive results; ? = inconclusive; / = not tested or not shown.
SMILES,MITF TRPM1 HTS,HSF1 inh,HSF-1 act,esBAF inh,SMARCA2 act,Wnt bcat act,SMARCA2 act conf,GAL4-VP16 Luc
COc1cc(C2CC(=O)Nc3cc(C)c(C)cc32)cc(OC)c1OC (stereo unspecified),-11.4,-2.1,10.1,/,-2.4,/,/,/
CCNC(=O)[C@@H]1[C@@H](CO)[C@@H]2Cn3c(ccc(-c4cccc(OC)c4)c3=O)[C@@H]2N1C(=O)NC(C)C,/,/,/,-8.0,/,/,/,/
Cc1ccc(S(=O)(=O)Nc2ccc3c(c2)C(=O)N([C@@H](C)CO)C[C@@H](C)[C@H](CN(C)C(=O)Nc2c(C)noc2C)O3)cc1,/,/,/,-5.5,/,/,/,/
Cc1cc(NC(=O)c2ccccc2Cl)no1,59.7,13.3,15.8,29.4,2.7,15.4,/,/
CCCNC(=O)[C@H]1[C@H](CO)[C@H]2Cn3c(cccc3=O)[C@H]2N1CCC(F)(F)F,/,/,/,-0.1,/,/,/,/
O=C(Oc1c(CN2CCOCC2)cc(Cl)c2cccnc12)c1ccccc1,-64.1,-16.6,-19.7,2.2,35.0*,-1.7,10.7*,-1.6
Cc1ccc2nc(NC(=S)NC(=O)c3ccco3)sc2c1,42.1,8.8,36.4,/,17.0*,20.3,9.5*,15.1*
C[C@@H]1CN([C@@H](C)CO)C(=O)c2cc(NS(=O)(=O)c3ccc(Cl)cc3)ccc2O[C@@H](C)CCCCO[C@@H]1CN(C)Cc1ccncc1,/,/,/,7.9,/,/,/,/
Cc1cc(=O)[nH]c(N/N=C/c2ccc(-c3ccc(F)cc3)o2)n1,19.4,0.4,-1.8,18.2,1.9,8.9,/,/
CS(=O)(=O)n1nc(-c2ccc(Cl)cc2)nc1N,24.3,4.5,1.3,/,8.5*,-0.9,1.5,1.3
COc1cc(/C=N/NS(=O)(=O)c2ccc(C)cc2)ccc1OCc1ccc(C(=O)O)cc1,-70.3,-75.4*,-78.2,/,9.4*,-18.3,18.5*,13.6*
O=C(Nc1cc(-c2ccccc2)[nH]n1)c1ccccc1F,/,27.7,49.5,/,9.3*,0.1,3.4,10.5*
COC(=O)c1cc(NC(=O)c2c(C)noc2C)ccc1N1CCOCC1,-7.0,0.5,-18.2,-8.0,9.2*,-1.0,2.7,0.5
COc1cccc(-c2cnc(C(O)c3ccccc3)[nH]2)c1 (stereo unspecified),/,/,/,19.0,9.2*,-0.2,-2.3,8.7*
CC(=O)c1ccc(N2CCN(C(=S)NCCCN(C)C)CC2)cc1,1.8,-1.9,-19.4,/,8.2*,-0.9,0.2,3.4
COc1ccc(-c2cc(=O)c3ccccc3s2)cc1,40.3,15.2,23.3,11.5,8.8*,-0.3,4.2,9.7*
O=C1CSc2ccc(C(=O)NCCC3=CCCCC3)cc2N1,30.0,23.1,35.8,50.4*,9.8*,19.1,1.3,6.8*
Cc1ccc(OCC(=O)NCCCNC(=O)c2ccccn2)cc1,5.9,2.0,14.8,0.3,1.6,-0.8,/,/
COc1ccc(-n2sc3ccccc3c2=O)cc1,/,/,/,-1.1,13.1*,12.5,15.0*,3.0
C=CCc1ccc(OCC(O)CN2CCN(c3ccccc3OC)CC2)c(OC)c1 (stereo unspecified),7.0,-2.3,19.6,-5.6,-1.7,0.9,/,/
CCC(C)NCC(O)COCc1ccc(Cl)cc1 (stereo unspecified),2.0,-3.4,-6.2,3.3,1.3,-0.3,/,/
CCOc1ccccc1-c1nc(-c2ccc(C)nc2OC)no1,/,22.6,62.1*,69.2*,8.8*,51.4*,14.7*,8.0*
Cc1cc(/C(N)=N/OC(=O)c2cccc(Cl)c2)no1,/,20.1,27.8,/,13.3*,38.1*,4.4,1.2
COc1ccc(-c2csc(N)n2)cc1,55.9,0.9,9.6,/,1.7,/,/,/
O=S1(=O)N=C(Nc2ccc(O)cc2)c2ccccc21,-3.5,-4.5,-8.5,/,-3.3,-0.9,/,/
SMILES,MITF TRPM1 HTS,HSF1 inh,HSF-1 act,esBAF inh,SMARCA2 act,Wnt bcat act,SMARCA2 act conf,GAL4-VP16 Luc
O=C(c1ccc(Cl)c(S(=O)(=O)N2CCCC2)c1)N1CCCCC1,-5.3,2.8,6.6,/,0.1,18.4,/,/
CN(C)c1ccc(NC(=O)c2ccc([N+](=O)[O-])cc2Cl)cc1,29.5,22.0,48.2,/,9.7*,9.7,7.9*,11.6*
CCOCCN1CCN(c2c3c(nc4cc(-c5ccc(F)cc5)nn24)CCC3)CC1,23.5,4.6,2.8,17.6,2.5,/,/,/
N#C/C(=C/c1cccs1)c1nc2ccccc2[nH]1,2.7,26.0,?,133.8*,9.3*,/,23.7*,3.8
O=C(OCc1cc(=O)oc2cc(O)ccc12)c1cc(S(=O)(=O)N2CCOCC2)ccc1F,-21.5,4.7,12.2,2.6,8.4*,-4.3,11.9*,-0.6
CC(=O)N(C)C[C@H]1[C@H](c2ccc(-c3cccc(C#N)c3)cc2)[C@@H](CO)N1C(C)=O,/,/,/,-1.5,/,/,/,/
COC(=O)CSc1nc2ccc(C)cc2[nH]1,-4.9,-2.5,-15.6,-4.7,3.5,/,/,/
Cc1ccc(S(=O)(=O)N(C)C[C@H]2Oc3ccc(NS(C)(=O)=O)cc3C(=O)N([C@H](C)CO)C[C@H]2C)cc1,/,/,/,-0.8,/,/,/,/
COCC#Cc1cnc2c(c1)C(=O)N([C@H](C)CO)C[C@H](C)[C@@H](CN(C)C(=O)C1CCCCC1)O2,/,/,/,3.5,/,/,/,/
CC(=O)c1cccc(Nc2ccc(-c3ccccc3F)nn2)c1,71.8,12.0,38.6,/,-0.9,10.2,/,/
Cc1ccc(NC(=O)Nc2ccc3c(c2)OCO3)c(OC(F)F)c1,105.8*,11.0,20.3,49.5*,8.5*,38.5*,9.0*,9.4*
Oc1[nH]c(N=C2N=c3ccccc3=N2)c2ccccc12,-28.9,196.1,288.2*,11.0,14.3*,28.5,6.9,37.4*
CCCN(C)C[C@H]1OCCCC[C@H](C)Oc2ccc(NS(=O)(=O)c3ccc(OC)cc3)cc2C(=O)N([C@@H](C)CO)C[C@H]1C,/,/,/,-3.0,/,/,/,/
CCOc1cc(CNc2ccc(N3CCN(C(C)=O)CC3)cc2)cc(Br)c1OC,3.2,-0.9,11.3,/,8.6*,/,1.6,0.5
CCN(CC)C(=O)CN(C#N)c1nc(OC)nc(N(C)C)n1,/,-5.2,-0.5,1.8,8.9*,-5.8,0.4,0.2
COCC(=O)Nc1ccc2c(c1)OC[C@@H](C)N(C(=O)c1ccccn1)C[C@H](C)[C@@H](OC)CN(C)C2=O,/,/,/,-4.5,/,/,/,/
Cc1noc(C)c1NC(=O)Nc1cccc2c1O[C@H](CN(C)S(C)(=O)=O)[C@H](C)CN([C@@H](C)CO)C2=O,/,/,/,-2.1,/,/,/,/
O=C(NCc1ccccn1)c1nnc(Cc2ccc(Cl)cc2)o1,10.5,-5.3,-1.9,0.1,9.6*,-5.8,1.3,0.7
COc1ccc(S(=O)(=O)Nc2ccc3c(c2)C(=O)N([C@@H](C)CO)C[C@@H](C)[C@@H](CN(C)C(=O)NC2CCCCC2)OCCCC[C@H](C)O3)cc1,/,/,/,9.6,/,/,/,/
